In ChEMBL document CHEMBL5724796, “Tm Shift (DSF) assay results for EUbOPEN Chemogenomics Library” (2024) one finds ΔTm data, which are given here for eleven molecules.

Broadly, the ΔTm is the change in melting temperature against a reference sample.

Common to all, as to settings: Compound concentration 20.0 uM
Test [1] concerns the target Tyrosine-protein kinase ABL1 (Homo sapiens) (UniProt P00519).
The target of test [2] is Bromodomain-containing protein 4 (Homo sapiens) (UniProt O60885).
Test [3] concerns the target Cyclin-dependent kinase 2 (Homo sapiens) (UniProt P24941).
Test [4] addresses Casein kinase I isoform delta (Homo sapiens) (UniProt P48730).
Test [5] addresses Glycogen synthase kinase-3 beta (Homo sapiens) (UniProt P49841).
The target of test [6] is Mitogen-activated protein kinase 1 (Homo sapiens) (UniProt P28482).
Test [7] deals with T1, Aurora kinase A (Homo sapiens) (UniProt O14965).
T1 sequence (whole entry): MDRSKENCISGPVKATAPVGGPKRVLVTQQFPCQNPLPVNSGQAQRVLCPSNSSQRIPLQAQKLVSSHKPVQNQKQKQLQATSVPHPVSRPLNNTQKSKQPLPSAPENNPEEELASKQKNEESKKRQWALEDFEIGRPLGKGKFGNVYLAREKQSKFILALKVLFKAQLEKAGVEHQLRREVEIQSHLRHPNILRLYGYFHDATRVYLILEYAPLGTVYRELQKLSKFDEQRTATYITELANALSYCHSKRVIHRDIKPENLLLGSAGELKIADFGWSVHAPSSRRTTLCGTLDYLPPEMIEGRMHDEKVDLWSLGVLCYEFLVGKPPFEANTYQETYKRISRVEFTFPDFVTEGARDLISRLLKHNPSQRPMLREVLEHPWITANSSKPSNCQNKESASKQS

Test [8] addresses T2, Transcription intermediary factor 1-alpha (Homo sapiens) (UniProt O15164).
T2 sequence (whole entry): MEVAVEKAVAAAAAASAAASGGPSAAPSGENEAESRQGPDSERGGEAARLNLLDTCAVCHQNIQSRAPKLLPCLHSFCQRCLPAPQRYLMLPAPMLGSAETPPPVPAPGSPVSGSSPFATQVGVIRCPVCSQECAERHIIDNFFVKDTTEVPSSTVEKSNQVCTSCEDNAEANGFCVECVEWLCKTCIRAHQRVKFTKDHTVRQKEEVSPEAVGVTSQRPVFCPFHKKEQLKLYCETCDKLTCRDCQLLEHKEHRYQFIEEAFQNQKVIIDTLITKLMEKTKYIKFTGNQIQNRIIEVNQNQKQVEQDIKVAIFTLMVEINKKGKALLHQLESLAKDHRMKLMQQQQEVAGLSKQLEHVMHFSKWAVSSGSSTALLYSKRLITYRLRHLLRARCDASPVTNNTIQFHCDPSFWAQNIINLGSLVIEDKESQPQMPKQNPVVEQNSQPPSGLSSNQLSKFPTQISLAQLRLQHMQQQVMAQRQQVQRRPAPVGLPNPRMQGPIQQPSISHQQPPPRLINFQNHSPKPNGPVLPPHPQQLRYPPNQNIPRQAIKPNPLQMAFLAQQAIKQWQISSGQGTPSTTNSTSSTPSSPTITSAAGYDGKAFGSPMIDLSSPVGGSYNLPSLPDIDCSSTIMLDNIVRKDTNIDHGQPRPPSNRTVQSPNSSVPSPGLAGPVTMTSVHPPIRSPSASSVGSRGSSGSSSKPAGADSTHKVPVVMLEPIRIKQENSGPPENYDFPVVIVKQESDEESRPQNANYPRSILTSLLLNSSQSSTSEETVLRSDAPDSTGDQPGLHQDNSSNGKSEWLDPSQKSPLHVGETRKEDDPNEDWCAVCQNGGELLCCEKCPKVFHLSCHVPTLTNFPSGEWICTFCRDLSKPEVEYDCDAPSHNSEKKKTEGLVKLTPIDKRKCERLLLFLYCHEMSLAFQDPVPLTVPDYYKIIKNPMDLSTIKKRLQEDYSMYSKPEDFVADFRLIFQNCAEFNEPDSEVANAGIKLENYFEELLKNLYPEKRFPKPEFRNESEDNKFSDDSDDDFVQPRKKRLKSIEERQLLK

Structures are written as SMILES.

Chain of Glycogen synthase kinase-3 beta (Homo sapiens) (P49841 whole entry, looked up): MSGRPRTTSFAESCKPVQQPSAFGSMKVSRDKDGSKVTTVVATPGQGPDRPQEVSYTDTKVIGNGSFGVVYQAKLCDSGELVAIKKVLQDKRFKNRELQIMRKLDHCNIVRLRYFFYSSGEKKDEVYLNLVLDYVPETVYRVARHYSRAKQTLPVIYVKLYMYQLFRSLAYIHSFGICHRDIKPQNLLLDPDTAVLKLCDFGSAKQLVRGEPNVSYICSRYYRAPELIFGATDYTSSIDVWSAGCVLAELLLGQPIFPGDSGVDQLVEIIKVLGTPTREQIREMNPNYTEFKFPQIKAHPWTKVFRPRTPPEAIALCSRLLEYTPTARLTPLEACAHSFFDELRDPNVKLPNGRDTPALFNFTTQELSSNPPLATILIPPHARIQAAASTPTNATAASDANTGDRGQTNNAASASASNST
Chain of Tyrosine-protein kinase ABL1 (Homo sapiens) (P00519 whole entry): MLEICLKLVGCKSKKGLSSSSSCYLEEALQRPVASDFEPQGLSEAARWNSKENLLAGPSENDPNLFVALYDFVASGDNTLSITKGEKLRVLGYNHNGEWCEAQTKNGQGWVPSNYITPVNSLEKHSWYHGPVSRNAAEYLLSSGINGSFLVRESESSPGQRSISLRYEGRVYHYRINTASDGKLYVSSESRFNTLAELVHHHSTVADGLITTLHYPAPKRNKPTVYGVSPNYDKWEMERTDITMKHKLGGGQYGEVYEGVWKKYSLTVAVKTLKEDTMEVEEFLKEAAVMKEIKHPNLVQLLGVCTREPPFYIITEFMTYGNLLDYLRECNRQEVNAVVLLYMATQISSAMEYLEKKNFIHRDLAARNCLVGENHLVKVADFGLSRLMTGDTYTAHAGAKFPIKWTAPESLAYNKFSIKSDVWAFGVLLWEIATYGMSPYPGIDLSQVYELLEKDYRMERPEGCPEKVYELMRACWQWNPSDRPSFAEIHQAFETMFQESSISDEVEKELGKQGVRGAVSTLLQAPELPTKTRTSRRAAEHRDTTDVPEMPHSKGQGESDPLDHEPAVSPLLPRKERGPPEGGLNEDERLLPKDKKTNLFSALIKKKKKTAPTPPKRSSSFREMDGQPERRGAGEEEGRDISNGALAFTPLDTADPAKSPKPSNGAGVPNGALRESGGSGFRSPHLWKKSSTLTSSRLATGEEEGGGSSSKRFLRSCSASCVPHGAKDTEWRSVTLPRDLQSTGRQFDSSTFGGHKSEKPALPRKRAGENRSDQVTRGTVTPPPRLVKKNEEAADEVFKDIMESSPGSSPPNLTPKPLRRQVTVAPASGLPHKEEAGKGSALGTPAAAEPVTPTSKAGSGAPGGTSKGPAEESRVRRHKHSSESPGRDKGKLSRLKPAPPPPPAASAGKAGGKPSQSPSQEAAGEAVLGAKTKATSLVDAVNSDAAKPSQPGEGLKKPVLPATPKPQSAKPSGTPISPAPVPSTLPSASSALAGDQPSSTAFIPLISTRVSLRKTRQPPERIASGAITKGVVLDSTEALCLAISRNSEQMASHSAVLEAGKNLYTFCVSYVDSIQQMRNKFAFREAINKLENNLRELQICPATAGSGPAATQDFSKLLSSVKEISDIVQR
Chain of Mitogen-activated protein kinase 1 (Homo sapiens) (P28482 whole entry): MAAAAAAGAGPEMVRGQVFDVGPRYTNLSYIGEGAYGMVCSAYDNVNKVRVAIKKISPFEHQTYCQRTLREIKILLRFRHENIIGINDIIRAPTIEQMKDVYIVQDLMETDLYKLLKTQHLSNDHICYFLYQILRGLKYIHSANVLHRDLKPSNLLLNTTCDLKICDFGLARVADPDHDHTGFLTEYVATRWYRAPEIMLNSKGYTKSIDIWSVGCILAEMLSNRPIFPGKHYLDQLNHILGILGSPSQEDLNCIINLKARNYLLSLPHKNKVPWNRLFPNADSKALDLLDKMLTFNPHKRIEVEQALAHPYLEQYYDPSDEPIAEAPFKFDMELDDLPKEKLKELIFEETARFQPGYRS
Chain of Casein kinase I isoform delta (Homo sapiens) (P48730 whole entry, looked up, canonical isoform): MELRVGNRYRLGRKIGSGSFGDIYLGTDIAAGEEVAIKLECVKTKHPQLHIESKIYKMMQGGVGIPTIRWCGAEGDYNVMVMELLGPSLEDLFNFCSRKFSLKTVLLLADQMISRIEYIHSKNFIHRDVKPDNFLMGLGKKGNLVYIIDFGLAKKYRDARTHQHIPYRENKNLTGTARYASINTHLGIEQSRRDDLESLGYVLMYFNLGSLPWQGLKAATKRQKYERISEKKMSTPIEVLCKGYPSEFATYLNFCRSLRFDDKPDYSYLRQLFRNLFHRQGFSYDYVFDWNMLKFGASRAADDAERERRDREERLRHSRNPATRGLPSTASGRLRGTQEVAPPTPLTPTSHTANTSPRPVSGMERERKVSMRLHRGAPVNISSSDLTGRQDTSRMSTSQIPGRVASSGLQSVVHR

`c1ccc(Cn2c(-c3ccc(OC[C@H](C4CCNCC4)n4c(-c5ccccc5)nc5ccccc54)cc3)nc3ccccc32)cc1`: the ΔTm in test [1] is -1.84 °C; in test [2] it was -6.29 °C; in test [3] it was -1.5 °C; in test [4] it was -0.34 °C; in test [5], -3.92 °C; in test [6], 0 °C. In addition, the ΔTm in test [7] was 0 °C; in test [8] it was -1.18 °C.

Regarding `COc1cccc(OC)c1S(=O)(=O)Nc1noc2cc(Cn3cccn3)cc(OC)c12`, the ΔTm was 0.73 °C in test [1]; -2.01 °C in test [2]; 0.06 °C in test [3]; -0.03 °C in test [4]; -1.16 °C in test [5]; 0.02 °C in test [6]. In addition, the ΔTm was -0.5 °C in test [7] and -1.5 °C in test [8].

As for `CC(C)(OCc1cc(-c2cccc(OC3CC3)c2)n(-c2ccccc2Cl)n1)C(=O)O`, the ΔTm in test [1] is 0.39 °C; in test [2] it was -3.91 °C; in test [3], -0.19 °C; in test [4], 0.08 °C; in test [5], 0.42 °C; in test [6] it was 0.09 °C. In addition, the ΔTm is -2.34 °C in test [7] and -0.77 °C in test [8].

With `C[C@H]1CCCN1Cc1nc2cc(NC(=O)c3ccc4c(cnn4C)c3)ccc2[nH]1`, the ΔTm in test [1] is 2.18 °C; in test [2], -0.92 °C; in test [3], 0.64 °C; in test [4], 0.92 °C; in test [5], -0.87 °C; in test [6], 0.27 °C. Moreover, the ΔTm in test [7] was -0.14 °C; in test [8] it was -0.88 °C.

`OC[C@H]1O[C@@H](c2ccc(Cl)c(Cc3ccc(OCCOC4CC4)cc3)c2)[C@H](O)[C@@H](O)[C@@H]1O`: the ΔTm is 0.7 °C in test [1]; -2.67 °C in test [2]; 0.19 °C in test [3]; -1.19 °C in test [4]; -0.38 °C in test [5]; 0.15 °C in test [6]. The ΔTm was -2.84 °C in test [7] and 0.19 °C in test [8].

Consider `O=c1[nH]c(N2CCC3(CC2)CN(CCO)c2cc(F)cc(F)c23)nc2c1CCCC2`, for which the ΔTm in test [1] was 0.43 °C; in test [2], -3.2 °C; in test [3] it was 0.1 °C; in test [4], -0.13 °C; in test [5], -1.32 °C; in test [6], 0.22 °C. Besides, the ΔTm in test [7] is -0.79 °C; in test [8], -1.21 °C.

For `O=C(NO)C(c1ccc(-c2ncc(C(F)(F)F)cn2)cc1)c1ccccc1F` (stereo not drawn), the thermal shift (ΔTm) in test [1] is 0.91 °C; in test [2], -2.36 °C; in test [3], 0.08 °C; in test [4] it was 0.69 °C; in test [5], -0.7 °C; in test [6] it was 0.1 °C. Besides, the ΔTm in test [7] is 0.24 °C; in test [8], -0.84 °C.

`C[C@@H](Nc1nc2c(cnn2C2CCCC2)c(=O)[nH]1)C(=O)N1CC[C@H](F)C1`: the ΔTm in test [1] is 0.58 °C; in test [2], -2.88 °C; in test [3], 0.63 °C; in test [4] it was -0.33 °C; in test [5], 1.37 °C; in test [6], 0.07 °C. The ΔTm in test [7] was -2 °C; in test [8], 0.97 °C.

For `COc1ccc2c(c1)OC(C)(C)C(c1ccccc1)C2c1ccc(OCCN2CCCC2)cc1` (stereo not drawn), the ΔTm was -0.02 °C in test [1]; -3.83 °C in test [2]; -2.04 °C in test [3]; -0.1 °C in test [4]; 0 °C in test [5]; -2.68 °C in test [6]. Further, the ΔTm was 0.51 °C in test [7] and -3.44 °C in test [8].

In the case of `Cc1cc(OCCCNCCC(N)=O)ccc1Cc1c(O[C@@H]2O[C@H](CO)[C@@H](O)[C@H](O)[C@H]2O)n[nH]c1C(C)C`, the ΔTm in test [1] was 0.54 °C; in test [2], -1.5 °C; in test [3], 0.03 °C; in test [4], -0.12 °C; in test [5] it was -0.7 °C; in test [6], 0.24 °C. Also, the results for the thermal shift (ΔTm) in test [7] and in test [8] were -2.37 °C and -0.75 °C, respectively.

Consider `COC(=O)[C@H]1[C@H]2C[C@@H]3c4[nH]c5cc(OC)ccc5c4CCN3C[C@H]2C[C@@H](OC(=O)c2cc(OC)c(OC)c(OC)c2)[C@@H]1OC`, for which the shift in melting temperature (ΔTm) was 0.21 °C in test [1]; -0.12 °C in test [2]; 0.11 °C in test [3]; -0.26 °C in test [4]; -0.54 °C in test [5]; 0.12 °C in test [6]. Moreover, the ΔTm in test [7] is -0.63 °C; in test [8] it was -0.4 °C.
